Results: PubChem BioAssay (NCI)
About 79,000 compounds went through this panel and 15% of them were active in at least one assay; those are over-represented in the sample as a whole. The source made the active and inactive calls. No stated cut-off is given here; in the data, active means growth inhibition above about 70%; inactive means the rest.

How the values were obtained:
[1] = NCI Yeast Anticancer Drug Screen. Data for the rad50 strain (AID 155);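 further: 0% = growth of vehicle-only cultures of the same strain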; details: S. cerevisiae rad50 strain growth inhibition; at 50.0 µM; stronger effect = higher value
How it was run: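 Compounds were tested on a yeast strain with an engineered DNA damage repair alteration; the reported value is growth inhibition normalised to vehicle treatment.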

[2] = NCI Yeast Anticancer Drug Screen. Data for the mec2-1 strain (AID 157); details: S. cerevisiae mec2-1 strain, at 50.0 µM, stronger effect = higher value
How it was run: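 Vehicle-treated cultures served as reference for growth inhibition of compound-exposed mec2-1 yeast.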

[3] = NCI Yeast Anticancer Drug Screen. Data for the sgs1 mgt1 strain (AID 161);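 further: 0% = growth of cultures given vehicle only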; details: S. cerevisiae sgs1 mgt1 strain, at 50.0 µM, stronger effect = higher value
How it was run: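 Read-out: growth inhibition vs vehicle controls. Cells: mutant yeast strain deficient in DNA damage repair.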

[4] = NCI Yeast Anticancer Drug Screen. Data for the cln2 rad14 strain (AID 165);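 further: 0% = growth equal to vehicle treated cultures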; details: S. cerevisiae cln2 rad14 strain, at 50.0 µM, stronger effect = higher value
How it was run: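 Each compound was tested on cln2 rad14 yeast. Inhibition of growth was calculated against vehicle-exposed controls.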

[5] = NCI Yeast Anticancer Drug Screen. Data for the bub3 strain (AID 167); details: S. cerevisiae bub3 mutant strain, at 50.0 µM, stronger effect = higher value
How it was run: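 Growth of a checkpoint-deficient yeast mutant is measured after compound exposure. Values represent inhibition relative to vehicle.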

[6] = NCI Yeast Anticancer Drug Screen. Data for the mlh1 rad18 strain (AID 175); details: S. cerevisiae mlh1 rad18 strain growth inhibition; at 50.0 µM; stronger effect = higher value
How it was run: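 Vehicle-treated cultures served as the reference for growth inhibition in a yeast strain carrying DNA damage repair alterations exposed to each compound.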

Measured: growth inhibition

O=C(OC1CCCC1)C1(O)CCCCC1
inactive: [1] 18.2% | [2] 12.7% | [3] 3.8% | [4] 10.5% | [5] -2.15% | [6] -16.2%

[Cl][Pt+2][Cl].[NH-]C1CCCCC1C1CCCCC1[NH-] (stereo not drawn)
inactive: [1] 14.6% | [2] -12.4% | [3] -29.2% | [4] -41.2% | [5] -29.8% | [6] -27.4%

CCC1=C(C(C)=O)[C@@H]2CCCCC(C(=O)OC)[C@@H]2C1=O (stereo partly drawn)
inactive: [1] -38.7% | [2] -20.3% | [3] -20.8% | [4] 19.7% | [5] 8.65% | [6] -3.7%

CCc1nc2c(c(=O)[nH]1)C(c1ccc(Cl)cc1)C(C)(C)O2 (stereo not drawn)
inactive: [1] -1.2% | [2] -22.6% | [3] -17.4% | [4] 4.45% | [5] 1.1% | [6] -7.4%

O=C1CSC(c2ccccc2[N+](=O)[O-])N1c1ccc(-n2c(-c3ccccc3)nc3ccccc3c2=O)cc1 (stereo not drawn)
inactive: [1] -8.95% | [2] -10.1% | [3] -4.05% | [4] -16.1% | [5] 13.3% | [6] 7.6%

c1csc(-c2nn3c(C45CC6CC(CC(C6)C4)C5)nnc3s2)c1
inactive: [1] 10.9% | [2] -15.3% | [3] -20.1% | [4] -11.3% | [5] 2.3% | [6] -12.8%

CCN(CC)c1ccc(/C=C(\C)c2nc3ccc(Cl)cc3[nH]2)cc1
inactive: [1] -5.35% | [2] 6.6% | [3] 4.5% | [4] 7% | [5] -5.95% | [6] -4.75%

O=C(Nc1cccc2ccccc12)c1ccc(Cl)c(Cl)c1
inactive: [1] 38.6% | [2] 53.4% | [3] 52.8% | [4] 43.8% | [5] 63.5%
active: [6] 72.3%

CCOC(=O)c1ccc(NN=NCCF)cc1
inactive: [1] 15.8% | [2] 10% | [3] 0.4% | [4] 6.4% | [5] -32.5% | [6] -44.1%

CSc1cc(C)c(OC(=O)Nc2cc(C)ccc2C)c(C)c1
inactive: [1] -3.45% | [2] 0.8% | [3] 3% | [4] 1% | [5] 33.2% | [6] 9.75%

S=c1[nH]c2ccccc2n1CCc1ccncc1
inactive: [1] -6.8% | [2] -15.1% | [3] 22.2% | [4] -1.5% | [5] 1.05% | [6] 3.5%

Nc1ccc2cc(S(=O)(=O)O)cc(S(=O)(=O)O)c2c1
inactive: [1] 39.3% | [2] -5.2% | [3] 6.6% | [4] -18.9% | [5] -0.15% | [6] 31.8%

NC(Cc1c[nH]c2ccc(O)cc12)C(=O)O (stereo not drawn)
inactive: [1] -5.85% | [2] -8.35% | [3] -4.9% | [4] 4.9% | [5] -0.7% | [6] -9.3%

CN(C)CCCC(O)c1cccc2ccccc12 (stereo not drawn)
inactive: [1] 25.4% | [2] -12.6% | [3] 10.7% | [4] -4.65% | [5] 0.8% | [6] 24.4%

CC(C)=CCCC(=O)C(c1nc2nnc(N)n2[nH]c1=O)c1nc2nnc(N)n2[nH]c1=O
inactive: [1] 13.3% | [2] 13.6% | [3] -1.95% | [4] 17.8% | [5] 1.6% | [6] -7.55%

C[Si](C)(C)Nc1ncnc2c1ncn2[Si](C)(C)C
inactive: [1] 14.6% | [2] 4.85% | [3] 21.6% | [4] -9.3% | [5] 2.85% | [6] 7.05%

Cc1cc(NS(=O)(=O)c2ccc(NC(=O)c3cccn4c(=O)c5ccccc5nc34)cc2)no1
inactive: [1] -24.6% | [2] 3.7% | [3] -44% | [4] 0.8% | [5] -14.7% | [6] -8.8%

CC/C(Cl)=N\OC(=O)Nc1ccc(F)cc1F
inactive: [1] 2.2% | [2] -12.1% | [3] -4.05% | [4] 7.05% | [5] -6.45% | [6] -26.4%

Cc1ccc(C)c(NC(=O)CCC(=O)C(C#N)c2nc3ccccc3s2)c1 (stereo not drawn)
inactive: [1] 25.9% | [2] -3.3% | [3] -5.15% | [4] 17.6% | [5] 3.7% | [6] -5.7%

Clc1c(-c2ccccc2)oc2nc3ccccc3nc12
inactive: [1] 13.9% | [2] 6.85% | [3] 13.6% | [4] 21.6% | [5] -1.55% | [6] 26.2%

CSCCC(NC(=O)c1cnc2ccccc2c1)C(N)=O (stereo not drawn)
inactive: [1] -0.25% | [2] -4.85% | [3] 2.6% | [4] -33.6% | [5] -21.8% | [6] 14.8%

O=C1CSc2nc3c(I)cc(I)cc3c(=O)n21
inactive: [1] 2.65% | [2] 6.2% | [3] -0.75% | [4] -25.1% | [5] -7.3% | [6] -0.6%

O=C(Nc1ccccc1C(=O)N/N=C/c1ccccc1O)c1ccccc1Cl
inactive: [5] 68.3%
active: [1] 73.3% | [2] 91% | [3] 91.4% | [4] 84.8% | [6] 90.8%

C=CCNC(=S)Nc1ccc(OC(=O)NC2CCCCC2)cc1
inactive: [1] 6.4% | [2] 23.6% | [3] 15.1% | [4] -7.85% | [5] -2.4% | [6] 31.9%

CC(C)C(=O)Oc1cc2c(=O)oc3c(OC(=O)C(C)C)c(OC(=O)C(C)C)cc4c(=O)oc(c1OC(=O)C(C)C)c2c34
inactive: [1] 40.1% | [2] 12.6% | [3] 25.6% | [4] 13.7% | [5] 31.6% | [6] 48.5%

CC(C)(C)n1nc(C2CC2)cc1NC(=O)Nc1ccc(Cl)cc1
inactive: [1] -0.55% | [2] -8.25% | [3] -8.55% | [4] 8.85% | [5] -2.55% | [6] 2.4%

CCCCCc1nc2c(c(=O)n(C)c(=O)n2C)n1C
inactive: [1] 14.2% | [2] -9.35% | [3] -1% | [4] 0% | [5] 6% | [6] 17.6%

COc1ccc2c3c([nH]c2c1)CCN(Cc1ccccc1)C3
inactive: [1] -31.1% | [2] -21.6% | [3] 13.8% | [4] 19.6% | [5] 15.2% | [6] 1.1%

CC1CCC2(CC1)N=C1CCC(C)CC1C1(CCC(C)CC1)N2 (stereo not drawn)
inactive: [1] -22.4% | [2] 0.25% | [3] -32.9% | [4] -23.1% | [5] -13.2% | [6] -11.1%

Cc1cc2nc3c(=O)[nH]c(=O)nc-3n(CCO)c2cc1C
inactive: [1] -0.5% | [2] 1.5% | [3] 8.6% | [4] -39.4% | [5] 6.15% | [6] -9.95%

O=[N+]([O-])c1ccc(O)c(O)c1
inactive: [1] -23.6% | [2] -1.7% | [3] -10% | [4] 12.8% | [5] 5.6% | [6] -6.85%

O=[N+]([O-])c1cccc2cnccc12
inactive: [1] -7.25% | [2] 22.4% | [3] 3.9% | [4] -21.1% | [5] 5.5% | [6] 17.6%

N=C(N)SCCCN
inactive: [1] -1.7% | [2] -14.7% | [3] -3.6% | [4] 2.95% | [5] -36% | [6] 29.1%

COc1ccc(N=C2S/C(=N\C(=Nc3ccccc3)SCc3ccccc3)N(c3ccccc3)C2=Nc2ccc(OC)cc2)cc1
inactive: [1] -4.55% | [2] -5.85% | [3] -8.25% | [4] 4.05% | [5] -6.8% | [6] 5.25%

CCCCCCCCCCCCCCCCS(=O)(=O)c1ccc(S(=O)(=O)CS(C)(=O)=O)cc1[N+](=O)[O-]
inactive: [1] -5.55% | [2] -16.2% | [3] 9.85% | [4] 0.85% | [5] 21.1% | [6] 15.3%

Cn1nc(-c2ccccc2)c(C(=O)/C=C/c2ccc(F)cc2)c(N2CCOCC2)c1=O
inactive: [1] -34.9% | [2] -34% | [3] -54.8% | [4] 5.9% | [5] -21.6% | [6] -15.8%

BrC1c2ccccc2-c2nc3ccccc3nc21 (stereo not drawn)
inactive: [1] 11.2% | [2] 4.6% | [3] 1.6% | [4] 56.2% | [5] 17.1% | [6] 29.9%

CCCCCCCCCCCCCCCCN (tested in a mixture with another compound)
inactive: [1] 29.9% | [2] -11.1% | [3] 7.9% | [4] -24.1% | [5] 26.5% | [6] 17.4%
